Compounds without any hit were thinned out: in the full panel of roughly 79,000, 15% have a hit. The source made the active and inactive calls. Cut-off read from the data, not from the text of the source: active = growth inhibition above about 70%; inactive = the rest.
Assays:
[1] = NCI Yeast Anticancer Drug Screen. Data for the rad50 strain (AID 155);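 note: 0% = growth of vehicle-only cultures of the same strain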; conditions: S. cerevisiae rad50 strain growth inhibition, active compounds read high
In short: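 A DNA repair-deficient yeast mutant serves as the test organism; compound-induced growth inhibition is calculated against vehicle-treated cells.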

[2] = NCI Yeast Anticancer Drug Screen. Data for the mec2-1 strain (AID 157); conditions: S. cerevisiae mec2-1 strain, active compounds read high
In short: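 Readout is yeast growth inhibition, normalised to vehicle-treated controls, in the mec2-1 strain exposed to compound.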

[3] = NCI Yeast Anticancer Drug Screen. Data for the sgs1 mgt1 strain (AID 161);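 note: 0% = growth of cultures given vehicle only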; conditions: S. cerevisiae sgs1 mgt1 strain, active compounds read high
In short: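 Yeast cells carrying a defined DNA-repair defect were exposed to test compounds. Growth inhibition was measured relative to vehicle-treated controls.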

[4] = NCI Yeast Anticancer Drug Screen. Data for the cln2 rad14 strain (AID 165);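 note: 0% = growth equal to vehicle treated cultures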; conditions: S. cerevisiae cln2 rad14 strain, active compounds read high
In short: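 Relative to vehicle controls, growth inhibition of compound-treated cln2 rad14 yeast was recorded.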

[5] = NCI Yeast Anticancer Drug Screen. Data for the bub3 strain (AID 167); conditions: S. cerevisiae bub3 mutant strain, active compounds read high
In short: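 Inhibition values come from growth of compound-treated mutant yeast normalised to vehicle-treated controls.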

[6] = NCI Yeast Anticancer Drug Screen. Data for the mlh1 rad18 strain (AID 175); conditions: S. cerevisiae mlh1 rad18 strain growth inhibition, active compounds read high
In short: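 Test agents were incubated with a yeast strain of defined genotype (DNA damage repair defect). Inhibition of growth was derived by comparison with vehicle-exposed cultures.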

[7] = at 5.0 µM (retest, dose inferred, filed as 0.5)
[8] = at 50.0 µM (retest, dose inferred, filed as 5.0)

Measured: growth inhibition

N#CSc1ccc(O)cc1
inactive: [1]; [7] 0% | [2]; [7] 1% | [3]; [7] 4% | [4]; [7] 3% | [5]; [7] 0% | [6]; [7] 1%
active: [1]; [8] 95% | [1]; at 50.0 µM 94.3% | [2]; [8] 97% | [2]; at 50.0 µM 96.2% | [3]; [8] 97% | [3]; at 50.0 µM 92.6% | [4]; [8] 97% | [4]; at 50.0 µM 93.8% | [5]; [8] 96% | [5]; at 50.0 µM 96.4% | [6]; [8] 95% | [6]; at 50.0 µM 93.3%

CCCCNc1ccc(-c2c(N)nc(N)nc2CC)cc1[N+](=O)[O-]
inactive: [1]; [7] -7% | [1]; [8] 0% | [1]; at 50.0 µM 62.4% | [2]; [7] -16% | [2]; [8] 2% | [2]; at 50.0 µM 17.6% | [3]; [7] -9% | [3]; [8] 15% | [3]; at 50.0 µM 57% | [4]; [7] -34% | [4]; [8] 8% | [4]; at 50.0 µM 27.1% | [5]; [7] -4% | [5]; [8] -1% | [5]; at 50.0 µM -0.35% | [6]; [7] -9% | [6]; [8] -16% | [6]; at 50.0 µM 62.8%

NC(=O)NNC(=O)NNC(N)=O
inactive: [1]; [7] -4% | [1]; [8] 9% | [1]; at 50.0 µM 0.95% | [2]; [7] -2% | [2]; [8] 1% | [2]; at 50.0 µM -4.8% | [3]; [7] 3% | [3]; [8] 4% | [3]; at 50.0 µM -20.2% | [4]; [7] -1% | [4]; [8] 3% | [5]; [7] -4% | [5]; [8] -8% | [5]; at 50.0 µM -3.5% | [6]; [7] -3% | [6]; [8] 9% | [6]; at 50.0 µM -3.85%
active: [4]; at 50.0 µM 70.8%

CC(=O)Nc1ccc(S(=O)(=O)N/N=C/c2cc(I)cc([N+](=O)[O-])c2O)cc1
active: [1]; [8] 71% | [1]; at 50.0 µM 89% | [2]; [8] 81% | [2]; at 50.0 µM 81.5% | [3]; at 50.0 µM 89.7% | [4]; at 50.0 µM 83.1% | [5]; at 50.0 µM 70.5% | [6]; [8] 72% | [6]; at 50.0 µM 94.3%
inactive: [1]; [7] 9% | [2]; [7] 10% | [3]; [7] 14% | [3]; [8] 69% | [4]; [7] 1% | [4]; [8] 35% | [5]; [7] 1% | [5]; [8] 47% | [6]; [7] 12%

O/N=C(/CN1CCN(c2ccccc2)CC1)c1ccccc1
inactive: [1]; [7] 1% | [1]; [8] -1% | [1]; at 50.0 µM 45.4% | [2]; [7] 0% | [2]; [8] -2% | [2]; at 50.0 µM -14.4% | [3]; [7] -4% | [3]; [8] -3% | [3]; at 50.0 µM 10.7% | [4]; [7] 2% | [4]; [8] 1% | [4]; at 50.0 µM -68.2% | [5]; [7] -2% | [5]; [8] -2% | [5]; at 50.0 µM 13.4% | [6]; [7] 1% | [6]; [8] -4% | [6]; at 50.0 µM -3.8%

CN1CCCC1c1cccc(Br)c1 (stereo not given)
active: [1]; [8] 81%
inactive: [1]; [7] -163% | [1]; at 50.0 µM 59% | [2]; [7] -51% | [2]; [8] 26% | [2]; at 50.0 µM 17.1% | [3]; [7] -65% | [3]; [8] 37% | [3]; at 50.0 µM 21.6% | [4]; [7] -75% | [4]; [8] 50% | [4]; at 50.0 µM -1.05% | [5]; [7] -69% | [5]; [8] 54% | [5]; at 50.0 µM -8.55% | [6]; [7] -125% | [6]; [8] 50% | [6]; at 50.0 µM 26.1%

O=C(Nc1ccc(/C=C/c2ccc(NC(=O)c3cc(S(=O)(=O)O)c4cccnc4c3O)cc2S(=O)(=O)O)c(S(=O)(=O)O)c1)c1cc(S(=O)(=O)O)c2cccnc2c1O
inactive: [1]; [7] 19% | [2]; [7] 26% | [3]; [7] 34% | [4]; [7] 9% | [5]; [7] 13% | [6]; [7] 41%
active: [1]; [8] 97% | [1]; at 50.0 µM 94.4% | [2]; [8] 97% | [2]; at 50.0 µM 88.7% | [3]; [8] 97% | [3]; at 50.0 µM 93.8% | [4]; [8] 95% | [4]; at 50.0 µM 90.2% | [5]; [8] 98% | [5]; at 50.0 µM 95.9% | [6]; [8] 97% | [6]; at 50.0 µM 91.3%

CCCC1(C)C(C#N)(C#N)C1(C#N)C#N
active: [1]; [7] 98% | [1]; [8] 98% | [1]; at 50.0 µM 98.5% | [2]; [7] 96% | [2]; [8] 99% | [2]; at 50.0 µM 99.3% | [3]; [7] 98% | [3]; [8] 99% | [3]; at 50.0 µM 99.3% | [4]; [7] 99% | [4]; [8] 99% | [4]; at 50.0 µM 99.1% | [5]; [7] 99% | [5]; [8] 99% | [5]; at 50.0 µM 99% | [6]; [7] 99% | [6]; [8] 99% | [6]; at 50.0 µM 99.2%

N#Cc1ccc(OC(=O)Nc2c(Cl)cccc2Cl)cc1
inactive: [1]; [7] 46% | [1]; [8] 41% | [2]; [7] 36% | [2]; [8] 42% | [3]; [7] 44% | [3]; [8] 53% | [4]; [7] 34% | [4]; [8] 45% | [5]; [7] 31% | [6]; [7] 47% | [6]; [8] 50%
active: [1]; at 50.0 µM 80.4% | [2]; at 50.0 µM 82.2% | [3]; at 50.0 µM 86.2% | [4]; at 50.0 µM 83.9% | [5]; [8] 70% | [5]; at 50.0 µM 84.3% | [6]; at 50.0 µM 83.5%

COc1ccc2nc3cc(Cl)ccc3c(Nc3ccc(S(N)(=O)=O)cc3)c2c1
inactive: [1]; [7] 0% | [1]; [8] 17% | [1]; at 50.0 µM 37.5% | [2]; [7] 0% | [2]; [8] 9% | [2]; at 50.0 µM -11.4% | [3]; [7] 0% | [3]; [8] 5% | [3]; at 50.0 µM -6.05% | [4]; [7] 9% | [4]; [8] 3% | [4]; at 50.0 µM -8.25% | [5]; [7] -1% | [5]; [8] 2% | [5]; at 50.0 µM -11.4% | [6]; [7] 1% | [6]; [8] 2% | [6]; at 50.0 µM -6.5%

Source: PubChem BioAssay (NCI)
